# Laboratory results from the supplement of paper PMC8728848.
# Shown is part of a subset that was picked to be rich in the strongest signals.
# Columns and labels:
# Test in all cases: glycan array binding signal (z-score within array); higher = stronger binding
# Details in all cases: glycan notation: IUPAC condensed, linker removed
# [1] = target: Fuc(a1-2)Gal(b1-3)GalNAc(a1-3)[Fuc(a1-2)]Gal(b1-4)Glc
# In short: (§1)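 Negative Z-scores can be read as non-binding. The Z-score is calculated within each array and then averaged across arrays of one protein sequence at different concentrations or buffers and across linkers. Arrays, 3228 in all, were curated from the Consortium for Functional Glycomics database and kept only where the protein sequence was available.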
# [2] = target: Fuc(a1-2)Gal(b1-3)GlcNAc(b1-3)[Gal(b1-4)GlcNAc(b1-6)]Gal(b1-4)Glc
# In short: as §1
# [3] = target: Fuc(a1-2)Gal(b1-3)GlcNAc(b1-3)[Neu5Ac(a2-6)Gal(b1-4)GlcNAc(b1-6)]Gal(b1-4)Glc
# In short: as §1
# [4] = target: Fuc(a1-2)Gal(b1-3)[Fuc(a1-4)]GlcNAc
# In short: as §1
# [5] = target: Fuc(a1-2)Gal(b1-4)Glc6S
# In short: as §1
# [6] = target: Fuc(a1-2)Gal(b1-4)[Fuc(a1-3)]GlcNAc(b1-3)GalNAc
# In short: as §1
# [7] = target: Fuc(a1-2)Gal3S(b1-4)GlcNAc
# In short: as §1
# [8] = target: Fuc(a1-2)Gal6S(b1-4)Glc
# In short: as §1
# [9] = target: Fuc(a1-2)[GalNAc(a1-3)]Gal
# In short: as §1
# [10] = target: Fuc(a1-2)[GalNAc(a1-3)]Gal(b1-3)GlcNAc(b1-6)GalNAc
# In short: as §1
# [11] = target: Fuc(a1-2)[GalNAc(a1-3)]Gal(b1-4)Glc
# In short: as §1
# [12] = target: Fuc(a1-2)[GalNAc(a1-3)]Gal(b1-4)GlcNAc
# In short: as §1
# [13] = target: Fuc(a1-2)[GalNAc(a1-3)]Gal(b1-4)[Fuc(a1-3)]GlcNAc(b1-3)GalNAc
# In short: as §1
# [14] = target: Fuc(a1-3)[Gal(b1-4)]GlcNAc(b1-2)Man
# In short: as §1
# [15] = target: Fuc(a1-3)[Gal(b1-4)]GlcNAc(b1-4)Gal(b1-4)[Fuc(a1-3)]GlcNAc
# In short: as §1
# [16] = target: Fuc(a1-3)[Gal3S(b1-4)]GlcNAc6S
# In short: as §1
# [17] = target: Fuc(a1-4)GlcNAc
# In short: as §1
# [18] = target: Gal(a1-3)Gal(b1-3)GlcNAc
# In short: as §1
# [19] = target: Gal(a1-3)Gal(b1-4)Glc
# In short: as §1
# [20] = target: Gal(a1-4)Gal(b1-3)GlcNAc(b1-2)Man(a1-3)[Gal(a1-4)Gal(b1-3)GlcNAc(b1-2)Man(a1-6)]Man(b1-4)GlcNAc(b1-4)GlcNAc
# In short: as §1
# [21] = target: Gal(a1-4)GlcNAc
# In short: as §1
# [22] = target: Gal(b1-2)Gal
# In short: as §1
# [23] = target: Gal(b1-3)GlcNAc(b1-3)Gal(b1-4)GlcNAc(b1-3)Gal(b1-4)GlcNAc(b1-2)[Gal(b1-3)GlcNAc(b1-3)Gal(b1-4)GlcNAc(b1-3)Gal(b1-4)GlcNAc(b1-6)]Man(a1-6)[Gal(b1-3)GlcNAc(b1-3)Gal(b1-4)GlcNAc(b1-3)Gal(b1-4)GlcNAc(b1-2)Man(a1-3)]Man(b1-4)GlcNAc(b1-4)[Fuc(a1-6)]GlcNAc
# In short: as §1
# [24] = target: Gal(b1-3)GlcNAc(b1-3)Gal(b1-4)[Fuc(a1-3)]GlcNAc(b1-6)[Gal(b1-3)GlcNAc(b1-3)]Gal(b1-4)Glc
# In short: as §1
# [25] = target: Gal(b1-3)GlcNAc(b1-3)GalNAc
# In short: as §1
# [26] = target: Gal(b1-4)GlcNAc(b1-3)Gal(b1-3)GlcNAc
# In short: as §1
# [27] = target: Gal(b1-4)GlcNAc(b1-3)GalNAc
# In short: as §1
# [28] = target: Gal(b1-4)GlcNAc(b1-6)[Gal(b1-3)]GalNAc
# In short: as §1
# [29] = target: GalNAc(a1-3)GalNAc
# In short: as §1
# [30] = target: GalNAc(a1-3)GalNAc(a1-3)Gal(a1-4)Gal(b1-4)GlcNAc
# In short: as §1
# [31] = target: GalNAc(a1-3)GalNAc(b1-3)Gal(a1-4)Gal(b1-4)Glc
# In short: as §1
# [32] = target: GalNAc(b1-4)GlcNAc6S
# In short: as §1
# [33] = target: GlcNAc(a1-4)Gal(b1-4)GalNAc
# In short: as §1
# [34] = target: GlcNAc(a1-4)Gal(b1-4)GlcNAc(b1-3)Gal(b1-4)[Fuc(a1-3)]GlcNAc(b1-3)Gal(b1-4)[Fuc(a1-3)]GlcNAc
# In short: as §1
# [35] = target: GlcNAc(b1-2)[GlcNAc(b1-4)]Man(a1-3)[GlcNAc(b1-4)][GlcNAc(b1-2)Man(a1-6)]Man(b1-4)GlcNAc(b1-4)GlcNAc
# In short: as §1
# [36] = target: GlcNAc(b1-3)Gal(b1-4)GlcNAc(b1-3)Gal(b1-4)GlcNAc(b1-3)Gal(b1-4)GlcNAc(b1-3)Gal(b1-4)GlcNAc(b1-2)[GlcNAc(b1-3)Gal(b1-4)GlcNAc(b1-3)Gal(b1-4)GlcNAc(b1-3)Gal(b1-4)GlcNAc(b1-3)Gal(b1-4)GlcNAc(b1-6)]Man(a1-6)[GlcNAc(b1-3)Gal(b1-4)GlcNAc(b1-3)Gal(b1-4)GlcNAc(b1-3)Gal(b1-4)GlcNAc(b1-3)Gal(b1-4)GlcNAc(b1-2)Man(a1-3)]Man(b1-4)GlcNAc(b1-4)[Fuc(a1-6)]GlcNAc
# In short: as §1
# [37] = target: GlcNAc(b1-3)Gal(b1-4)GlcNAc(b1-3)GalNAc
# In short: as §1
# [38] = target: GlcNAc(b1-3)GalNAc
# In short: as §1
# [39] = target: GlcNAc(b1-4)Gal(b1-4)GlcNAc
# In short: as §1
# [40] = target: Kdn(a2-3)Gal(b1-3)GlcNAc
# In short: as §1
# [41] = target: Man(a1-2)Man(a1-2)Man(a1-6)[Man(a1-3)]Man
# In short: as §1
# [42] = target: MurNAc(b1-4)GlcNAc
# In short: as §1
# [43] = target: Neu5Ac(a2-3)GalNAc
# In short: as §1
# [44] = target: Neu5Ac(a2-3)[GalNAc(b1-4)]Gal(b1-4)Glc
# In short: as §1
# [45] = target: Neu5Ac(a2-3)[GalNAc(b1-4)]Gal(b1-4)GlcNAc
# In short: as §1
# [46] = target: Neu5Ac(a2-6)Gal(b1-4)GlcNAc
# In short: as §1
# [47] = target: Neu5Ac(a2-6)Gal(b1-4)GlcNAc(b1-2)Man
# In short: as §1
# [48] = target: Neu5Ac(a2-6)Gal(b1-4)GlcNAc(b1-2)Man(a1-3)Man(b1-4)GlcNAc(b1-4)GlcNAc
# In short: as §1
# [49] = target: Neu5Ac(a2-6)Gal(b1-4)GlcNAc(b1-2)Man(a1-6)[Gal(b1-4)GlcNAc(b1-2)Man(a1-3)]Man(b1-4)GlcNAc(b1-4)GlcNAc
# In short: as §1
# [50] = target: Neu5Ac(a2-6)Gal(b1-4)GlcNAc6S
# In short: as §1
# [51] = target: Neu5Ac(a2-8)Neu5Ac(a2-3)[Gal(b1-3)GalNAc(b1-4)]Gal(b1-4)Glc
# In short: as §1
# [52] = target: Neu5Ac(a2-8)Neu5Ac(a2-8)Neu5Ac(a2-8)Neu5Ac(a2-3)[GalNAc(b1-4)]Gal(b1-4)Glc
# In short: as §1
binder,measurement,setting,value
DBA (Dolichos biflorus) (protein) ANIQSFSFKNFNSPSFILQGDATVSSGKLQLTKVKENGFPLRFPSGRAFYSSPIQIYDKFTGAVASWATSFTVKISAPSKASFADGIAFALVPVGSEPRRNGGYLGVFDSDVYNNSAQTVAVEFDTLSNSGWDPSMKHIGIDVNSIKSIATVSWDLANGENAEILITYNAATSLLVVSLVHPSRRTSYILSERVDITNELPEYVGVGFSATTGLSEGYIETHDVLSWSFASRLPDDSTAEPLDLARYLVRNVL,glycan array binding signal (z-score),[1],-0.133
same,glycan array binding signal (z-score),[2],-0.099
same,glycan array binding signal (z-score),[3],-0.152
same,glycan array binding signal (z-score),[4],-0.142
same,glycan array binding signal (z-score),[5],-0.09
same,glycan array binding signal (z-score),[6],0.449
same,glycan array binding signal (z-score),[7],-0.041
same,glycan array binding signal (z-score),[8],0.346
same,glycan array binding signal (z-score),[9],0.024
same,glycan array binding signal (z-score),[10],-0.113
same,glycan array binding signal (z-score),[11],0.577
same,glycan array binding signal (z-score),[12],0.575
same,glycan array binding signal (z-score),[13],0.333
same,glycan array binding signal (z-score),[14],-0.116
same,glycan array binding signal (z-score),[15],-0.19
same,glycan array binding signal (z-score),[16],-0.015
same,glycan array binding signal (z-score),[17],-0.115
same,glycan array binding signal (z-score),[18],-0.124
same,glycan array binding signal (z-score),[19],-0.119
same,glycan array binding signal (z-score),[20],-0.059
same,glycan array binding signal (z-score),[21],-0.126
same,glycan array binding signal (z-score),[22],-0.113
same,glycan array binding signal (z-score),[23],0.071
same,glycan array binding signal (z-score),[24],-0.1
same,glycan array binding signal (z-score),[25],-0.126
same,glycan array binding signal (z-score),[26],-0.125
same,glycan array binding signal (z-score),[27],-0.144
same,glycan array binding signal (z-score),[28],-0.121
same,glycan array binding signal (z-score),[29],12.1
same,glycan array binding signal (z-score),[30],12.5
same,glycan array binding signal (z-score),[31],13.4
same,glycan array binding signal (z-score),[32],1.8
same,glycan array binding signal (z-score),[33],-0.085
same,glycan array binding signal (z-score),[34],-0.007
same,glycan array binding signal (z-score),[35],-0.133
same,glycan array binding signal (z-score),[36],-0.1
same,glycan array binding signal (z-score),[37],-0.139
same,glycan array binding signal (z-score),[38],-0.101
same,glycan array binding signal (z-score),[39],-0.16
same,glycan array binding signal (z-score),[40],-0.169
same,glycan array binding signal (z-score),[41],-0.081
same,glycan array binding signal (z-score),[42],-0.119
same,glycan array binding signal (z-score),[43],-0.165
same,glycan array binding signal (z-score),[44],4.19
same,glycan array binding signal (z-score),[45],3.09
same,glycan array binding signal (z-score),[46],-0.103
same,glycan array binding signal (z-score),[47],-0.127
same,glycan array binding signal (z-score),[48],-0.098
same,glycan array binding signal (z-score),[49],-0.144
same,glycan array binding signal (z-score),[50],-0.118
same,glycan array binding signal (z-score),[51],-0.124
same,glycan array binding signal (z-score),[52],-0.104
